Experimental data reported in PubChem BioAssay (Tox21).
Where “and” joins values, the source holds several entries; their conditions need not be identical. Equal values may be shown once. Records with an inconclusive call do not appear. A call without a number means that no potency is given here. A structure can be active in one record and inactive in another. Calls of active or inactive are those of the source. Calls follow the shape of the dose curve; as a rule, active = well fitted curve in the direction sought with a large enough effect in the repeat runs; inconclusive = weak or mixed curves; inactive = no such curve, though single readings can be large; an effect the other way counts as inactive or inconclusive.

Key:
[1] = qHTS RealTime-Glo MT Cell Viability Assay in HEK293 cells - 0 hour (AID 1224880); also: nearly all actives have a fitted effect of over 45% in size; also: potency is read from the fitted curve at half-maximal effect
How it was run: (§1)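 Cells were seeded together with NanoLuc luciferase and a prosubstrate that viable cells reduce to a luciferase substrate. After a 5 h incubation at 37 C/5% CO2, compounds were added and luminescence was measured repeatedly during 40 h of treatment.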

[2] = A CellTox Green Cytotoxicity Assay to monitor cytotoxicity in HEK293 cells - 32 hour (AID 1224881); also: nearly all actives have a fitted effect of over 40% in size; also: potency is read from the fitted curve at half-maximal effect
How it was run: (§2)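 Nonlytic real-time cytotoxicity: HEK293 + CellTox Green reagent plated, 5 h preincubation, pintool compound addition (23 nL in DMSO), 37 C for 40 h, fluorescence measured at successive time points.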

[3] = A CellTox Green Cytotoxicity Assay to monitor cytotoxicity in HepG2 cells - 0 hour (AID 1224882); also: nearly all actives have a fitted effect of over 35% in size; also: potency is read from the fitted curve at half-maximal effect
How it was run: (§3)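 Read-out is fluorescence of a cyanine dye excluded from live cells that stains DNA of dead HepG2 cells, with signal proportional to cytotoxicity. Plates were read at 0, 8, 16, 24, 32 and 40 h after compound addition.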

[4] = A CellTox Green Cytotoxicity Assay to monitor cytotoxicity in HepG2 cells - 32 hour (AID 1224883); also: nearly all actives have a fitted effect of over 50% in size; also: potency is read from the fitted curve at half-maximal effect
How it was run: as §3

[5] = A CellTox Green Cytotoxicity Assay to monitor cytotoxicity in HEK293 cells - 8 hour (AID 1224884); also: nearly all actives have a fitted effect of over 35% in size; also: potency is read from the fitted curve at half-maximal effect
How it was run: as §2

[6] = qHTS RealTime-Glo MT Cell Viability Assay in HepG2 cells - 16 hour (AID 1224885); also: nearly all actives have a fitted effect of over 50% in size
How it was run: (§4)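 HepG2 suspension premixed with RealTime-Glo reagents is plated at 600 cells per well and left 5 h at 37 C/5% CO2. Compounds in DMSO then go in, and bioluminescence reflecting viable cell number is recorded over 40 h.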

[7] = qHTS RealTime-Glo MT Cell Viability Assay in HEK293 cells - 24 hour (AID 1224886); also: nearly all actives have a fitted effect of over 50% in size; also: potency is read from the fitted curve at half-maximal effect
How it was run: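 Reads taken at 0, 8, 16, 24, 32 and 40 h from the same wells. HEK293 cells (600/well) carried RealTime-Glo reagents from seeding, with compound added after a 5 h settle at 37 C.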

[8] = qHTS RealTime-Glo MT Cell Viability Assay in HEK293 cells - 8 hour (AID 1224887); also: nearly all actives have a fitted effect of over 50% in size; also: potency is read from the fitted curve at half-maximal effect
How it was run: as §1

[9] = A CellTox Green Cytotoxicity Assay to monitor cytotoxicity in HEK293 cells - 16 hour (AID 1224888); also: nearly all actives have a fitted effect of over 35% in size; also: potency is read from the fitted curve at half-maximal effect
How it was run: as §2

[10] = qHTS RealTime-Glo MT Cell Viability Assay in HepG2 cells - 0 hour (AID 1224889); also: nearly all actives have a fitted effect of over 50% in size; also: potency is read from the fitted curve at half-maximal effect
How it was run: as §4

Compound | Potency [1] | Potency [2] | Potency [3] | Potency [4] | Potency [5] | Potency [6] | Potency [7] | Potency [8] | Potency [9] | Potency [10]
C=C1CC[C@H](O)C/C1=C\C=C1/CCC[C@]2(C)[C@@H]([C@H](C)CCCC(C)C)CC[C@@H]12 | inactive | inactive | inactive | inactive | inactive | inactive | 43.2 µM (active) | 24.3 µM (active) | inactive | –
Nc1ccc([N+](=O)[O-])cc1O | inactive | inactive | inactive | inactive | inactive | inactive | inactive | inactive | inactive | inactive
CN(C)CCOC(C)(c1ccccc1)c1ccccn1 (centres undefined) | inactive | inactive | inactive | inactive | inactive | inactive | inactive | inactive | inactive | inactive
NC(CO)(CO)CO | inactive | inactive | inactive | inactive | inactive | inactive | inactive | inactive | inactive | inactive
Cc1cccc(C)c1 | inactive | inactive | inactive | inactive | inactive | inactive | inactive | inactive | inactive | inactive
Cc1c(C(=O)O)c(O)cc2c1C(=O)c1c(O)c([C@@H]3O[C@H](CO)[C@@H](O)[C@H](O)[C@H]3O)c(O)c(O)c1C2=O | inactive | inactive | inactive | inactive | inactive | inactive | inactive | inactive | inactive | inactive
CCN(CC)C(=O)c1cccc(C)c1 | inactive | inactive | inactive | inactive | inactive | inactive | inactive | inactive | inactive | inactive
Nc1c2c(nc3ccccc13)CCCC2 | inactive | inactive | inactive | inactive | inactive | inactive | inactive | inactive | inactive | inactive
F[B-](F)(F)F | inactive | inactive | inactive | inactive | inactive | inactive | inactive | inactive | inactive | inactive
O=c1[nH]cnc2c1ncn2[C@H]1CC[C@@H](CO)O1 | inactive | inactive | inactive | inactive | inactive | inactive | inactive | inactive | inactive | inactive
Cc1ccc(S(=O)(=O)O)cc1 | inactive | inactive | inactive | inactive | inactive | inactive | inactive | inactive | inactive | inactive
O=C1O[C@H]([C@@H](O)CO)C(O)=C1O | inactive | inactive | inactive | inactive | inactive | inactive | inactive | inactive | inactive | inactive
CCCCCCc1ccc(O)cc1O | inactive | 49.1 µM (active) and 49 µM (active) and inactive | inactive | 49.1 µM (active) and 38.9 µM (active) and 21.3 µM (active) | inactive | inactive | 19.6 µM (active) and 11 µM (active) | 15.5 µM (active) and 9.77 µM (active) | inactive | inactive
CC(=O)CC(c1ccccc1)c1c(O)c2ccccc2oc1=O (centres undefined) | inactive | inactive | inactive | inactive | inactive | inactive | inactive | inactive | inactive | inactive
COc1ccc2c(c1)c(CC(=O)O)c(C)n2C(=O)c1ccc(Cl)cc1 | inactive | inactive | inactive | inactive | inactive | inactive | inactive | inactive | inactive | inactive
CC(=O)C(=O)O | inactive | inactive | inactive | inactive | inactive | inactive | inactive | inactive | inactive | inactive
O=C1OC2(c3ccccc31)c1cc(Br)c(O)c(Br)c1Oc1c2cc(Br)c(O)c1Br | 9.92 µM (active) and 17.9 µM (active) and 23.9 µM (active) | 4.97 µM (active) and 7.11 µM (active) and 21.3 µM (active) | 9.92 µM (active) and 11.3 µM (active) and 23.9 µM (active) | 5.58 µM (active) and 14.2 µM (active) and 23.9 µM (active) | 5.58 µM (active) and 12.7 µM (active) and 19 µM (active) | inactive | inactive | inactive | 4.43 µM (active) and 7.11 µM (active) and 19 µM (active) | 9.92 µM (active) and 20 µM (active)
Cc1cc(C)nc(NS(=O)(=O)c2ccc(N)cc2)n1 | inactive | inactive | inactive | inactive | inactive | inactive | inactive | inactive | inactive | inactive
Cc1ncc([N+](=O)[O-])n1CCO | inactive | inactive | inactive | inactive | inactive | inactive | inactive | inactive | inactive | inactive
